High-throughput results from PubChem.
Hck Nef HTS: human Hck-Nef kinase inhibition. P08631. Recombinant Hck-YEEI plus Nef, Z-Lyte FRET kinase assay. inhibition, % at 20 µM. 0.68% of 220,000 active;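 active = Hck-Nef kinase inhibition above about 50%, limit read from the data; inactive = inhibition below that limit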;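 also: 0% = DMSO with Hck plus Nef and 100% = Hck alone without Nef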
Bim-Mcl-1: inhibitors of Bim-Mcl-1 interaction, human; Q07820; Bead-based flow cytometry, Bim peptide-Mcl-1 binding; inhibition, % at 10 µM; 0.1% of 190,000 active; in the data active = inhibition above about 40%;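 also: 0% = no compound tracer wells and 100% = peptide blocker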
Target sequence (Q07820 whole entry, looked up): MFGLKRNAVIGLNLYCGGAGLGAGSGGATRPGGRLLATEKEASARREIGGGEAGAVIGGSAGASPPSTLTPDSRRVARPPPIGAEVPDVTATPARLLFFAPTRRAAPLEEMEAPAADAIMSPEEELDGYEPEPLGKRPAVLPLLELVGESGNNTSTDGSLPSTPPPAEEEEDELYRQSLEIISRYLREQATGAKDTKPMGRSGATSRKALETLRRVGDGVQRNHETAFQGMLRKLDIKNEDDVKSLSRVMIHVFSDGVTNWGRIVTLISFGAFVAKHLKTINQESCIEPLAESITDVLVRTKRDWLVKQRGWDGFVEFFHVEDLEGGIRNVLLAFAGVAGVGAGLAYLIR
Mcl1-Noxa inh: Mcl-1/Noxa interaction inhibition | TR-FRET Mcl-1/Noxa peptide binding, 2 h | inhibition, % at 21.7 µM | 1.5% of 220,000 active;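 active = compounds that cut the protein-peptide binding signal by more than 50% relative to plate controls in a single-dose test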;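 also: His-tagged Mcl-1 with rhodamine Noxa BH3 peptide and terbium anti-His antibody; 0% = Mcl-1 plus Noxa peptide wells and 100% = peptide-only wells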
Pf gamet viab: kills late stage P. falciparum gametocytes; P. falciparum stage V gametocytes, ATP luminescence, 24 h; inhibition, % at 10.9 µM; 0.065% of 150,000 active;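 active = inhibition above the mean plus 3 SD of compounds within the control limits, set per campaign, cut at about 38% in these data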;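 also: 0% = DMSO wells and 100% = medium only without gametocytes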
Mcl1-Bid inh: Mcl-1/Bid interaction inhibition | TR-FRET Mcl-1/Bid-Dy647 peptide binding, 1536-well | inhibition, % at 21.7 µM | 0.97% of 220,000 active;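 active = compounds that cut the binding signal by more than half at the single screening dose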;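 also: His-tagged Mcl-1 with europium anti-His antibody binding Bid BH3 peptide; 0% = Mcl-1 plus peptide wells and 100% = peptide-only wells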
14-3-3 Bad inh: disrupts binding of bovine 14-3-3 zeta to phospho-Bad peptide | TR-FRET 14-3-3zeta/Dy647-pBad peptide displacement, 1 h | 0.71% of 220,000 active | P63103 | inhibition, % at 21.7 µM;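 active = inhibition above about 70%, limit read from the data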;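 also: 0% = full 14-3-3 plus peptide FRET controls and 100% = background without 14-3-3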
Target sequence (P63103 whole entry, looked up): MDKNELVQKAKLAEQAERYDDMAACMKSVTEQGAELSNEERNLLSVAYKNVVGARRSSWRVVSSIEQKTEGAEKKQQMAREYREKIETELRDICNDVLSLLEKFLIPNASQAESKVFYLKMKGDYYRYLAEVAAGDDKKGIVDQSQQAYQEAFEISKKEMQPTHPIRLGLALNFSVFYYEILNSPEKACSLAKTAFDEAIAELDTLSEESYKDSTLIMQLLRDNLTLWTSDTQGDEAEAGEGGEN
Hck-Nef confirm: confirmation of Hck-Nef kinase inhibitors. shares compounds with Hck Nef HTS. Recombinant Hck-YEEI:Nef, Z-Lyte FRET kinase assay. calls only at 10 µM. 28% of 1,300 active. AID 463188;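 active = average inhibition of at least 50%, with Z-scores no higher than 3 in both the phospho-tyrosine peptide and fluorescence counterscreens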
An asterisk follows results filed as active; i = inactive; · = no result shown; + = active, no number; [ ] = remark or other dose. Compounds with a hit are over-represented: about 2.9% of the library has one in this group of screens.

SMILES	Hck Nef HTS	Bim-Mcl-1	Mcl1-Noxa inh	Pf gamet viab	Mcl1-Bid inh	14-3-3 Bad inh	Hck-Nef confirm
Cc1c(O)ccc2c(CN3CCN(CCO)CC3)cc(=O)oc12	63*	-1	6	-6	-1	-6	i
CC[C@H](CO)Nc1nc(Nc2cccc(Cl)c2)c2ncn(C(C)C)c2n1	110*	·	14	·	-32	2	+
Cc1ccc(CSc2nnc(-c3cccc(S(=O)(=O)N4CCOCC4)c3)n2CC(C)C)cc1	2	-4	5	·	-4	-9	·
COc1ccc(/C=C2\SC(=O)N(CC(=O)NCCC(C)C)C2=O)cc1OC	7	·	-6	-20	-5	-3	·
Cc1ccc(C(=O)Nc2cccc(C(F)(F)F)c2)cc1NC(=O)c1cnnc2ccccc12	74*	·	-8	·	31	24	i
O=S1(=O)N=C(Nc2ccc(N3CCOCC3)cc2)c2ccccc21	-6	-2	24	-18	-26	9	·
CCCCn1c(NS(=O)(=O)c2ccc(C)cc2)c(S(=O)(=O)c2ccccc2)c2nc3ccccc3nc21	97*	-2	36	4	27	25	i
CCc1nccn1S(=O)(=O)c1ccccc1[N+](=O)[O-]	·	·	·	-5	·	·	·
COc1c(-c2ccc(O)cc2)oc2cc(O)cc(O)c2c1=O	53*	·	44	·	-90	23	i
COc1ccc(-c2nc(-c3ccccc3)c(-c3cc([N+](=O)[O-])ccc3C)[nH]2)cc1O	0	-9	-10	·	-11	6	·
CCOC(=O)c1ccc(Nc2ncnc3nc[nH]c23)cc1	6	-3	3	·	-3	-7	·
CCCCOCC1CN(c2ccccc2)C(=O)CS1 (centres undefined)	3	-3	19	·	-17	42	·
CCCc1cc(=O)oc2c(CN3CCCC3)c(O)ccc12	93*	-1	14	-9	-66	·	·
COc1ccc(CCNC(=O)Cn2nnc(-c3cccs3)n2)cc1OC	1	-2	-3	-37	-45	·	·
C=CCn1c(-c2cccs2)nc2nc3ccccc3nc21	72*	-1	3	·	2	-1	i
Cc1cn(-c2cc(C(=O)Nc3ccc(C)c(NC(=O)C(=O)c4c[nH]c5ccccc45)c3)cc(C(F)(F)F)c2)cn1	55*	·	6	·	-41	0	i
COc1ccc(NS(=O)(=O)c2cccc(-c3n[nH]c(=S)n3Cc3ccccc3)c2)cc1	15	-3	20	-1	-37	-10	·
CCC(CC)C(=O)Nc1cccc(/C(C)=N/NC(=O)c2c(Br)cnn2C)c1	0	1	0	22	-29	13	·
CCOc1ccc(/C=C2\SC(=S)N(NS(=O)(=O)c3ccc(C)cc3)C2=O)cc1OC	51*	·	17	-7	-41	3	+
O=S(=O)(NCC(c1ccco1)N1CCN(c2ccc(F)cc2)CC1)c1ccc2c(c1)OCCO2 (centres undefined)	2	-7	7	·	-21	-9	·
CC(NC(=O)c1cccnc1)C(=O)N1CCCCC1 (centres undefined)	-1	-4	-8	-10	-30	·	·
CC(C)Nc1ccc(Nc2ccnc3cc4ccccc4cc23)cc1	69*	·	68*	5	-33	-1	+
COc1cccc(=O)c2c(C)n(CC(=O)c3ccccc3)c(C)c12	53*	3	31	-34	-33	-8	i
CN(C)S(=O)(=O)c1cccc(N=C2NN=C(c3ccccc3)CS2)c1	0	-2	34	29	-36	4	·
CC(C)c1ccccc1NS(C)(=O)=O	17	0	-11	·	-30	-4	·
SMILES	Hck Nef HTS	Bim-Mcl-1	Mcl1-Noxa inh	Pf gamet viab	Mcl1-Bid inh	14-3-3 Bad inh	Hck-Nef confirm
O=c1c(-c2c(O)cc(O)c3c(=O)cc(-c4ccc(O)cc4)oc23)c(-c2ccc(O)cc2)oc2cc(O)cc(O)c12	66*	·	103*	·	-60	18	i
S=c1[nH]nc(-c2cc(-c3ccccc3)n[nH]2)n1/N=C/C=C/c1ccco1	71*	·	50	2	-73	5	i
CCOC(=O)C1=C(C)NC(=O)NC1C(C)C (centres undefined)	·	·	·	15	·	·	·
COc1cc2cc(CN(C(=O)Nc3ccccc3)C3CCCC3)c(=O)[nH]c2cc1OC	6	-1	3	·	-3	7	·
CCOc1ccc(N2C(=O)CC(NCCc3ccncc3)C2=O)cc1 (centres undefined)	3	-2	-4	-18	-15	-7	·
CC(=O)NC1(C(F)(F)F)C(=O)Nc2c1c(=O)[nH]c(=O)n2-c1ccccc1 (centres undefined)	23	·	8	17	-5	-3	·
O=C(CSc1ccc(-c2ccccn2)nn1)N1CCc2ccccc21	-11	-1	-10	8	-29	-12	·
COC(=O)CSc1nc2cc(OC)ccc2n1C	1	·	12	-29	20	6	·
Cc1ccsc1/C=N\Nc1cn[nH]c(=O)c1Cl	74*	-3	28	-12	-5	6	+
C=CCNc1nc(-c2cc3ccccc3o2)cs1	-1	0	19	·	55*	12	·
COc1ccc(N=c2scc(-c3ccc(S(=O)(=O)N4CCOCC4)cc3)n2CCCO)cc1	-1	-5	34	·	32	20	·
C=CCn1c(SCC(=O)Nc2ccc(-c3nc4ccc(C)cc4s3)cc2)nnc1-c1ccccc1	78*	-1	70*	-17	66*	92*[fluorescence artefact?]	+
CC1(c2ccccc2)NC(=O)N(CC(=O)Nc2ccc3c(c2)OCO3)C1=O (centres undefined)	2	-1	14	·	-9	-3	·
COc1cccc(/C=N/NC(=O)c2cnn(-c3ccccc3)c2N)c1	94*	·	-10	4	-14	-5	i
Cc1ccc(N=Cc2cc(Cc3ccccc3Cl)cc([N+](=O)[O-])c2O)c(O)c1	56*	-3	50	·	-70	37	i
CCCC(=O)OCC(=O)Nc1ccc2[nH]c(=O)[nH]c2c1	-2	-1	26	-1	-9	-11	·
CC(=O)Nc1ccc(C2=NNC(=Nc3ccc(S(=O)(=O)N4CCOCC4)cc3)SC2)cc1	-59	·	80*	-11	-20	4	·
COCCN(CCOC)CC(O)COC(c1ccccc1)c1ccccc1 (centres undefined)	21	0	12	·	-10	-6	·
O=C(COC(=O)CCN=C1NS(=O)(=O)c2ccccc21)NC1CCCCCCC1	13	·	-13	-4	-24	3	·
COc1ccc2cc3cc(C(=O)Nc4ccc5c(c4)OCCO5)oc3nc2c1	52*	-4	9	·	-27	65	i
